Screens as filed in PubChem.
HER2 expr 66K – inhibitors of Her2 protein expression, primary screen, SKBR-3 cells, AlphaScreen, 66K library | Receptor tyrosine-protein kinase erbB-2 (Homo sapiens), P04626 | SKBR-3 HER2 protein level, 18-24 h; active compounds read low | HER2 level % of control, % at 10 µM | 65,000 compounds, 0.69% hits | AID 645, 2007;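 active = HER2 level under 5% of the carrier-only control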;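 note: 100% = DMSO carrier and 0% = 500 nM PU-H71 HSP90 inhibitor; lower value means stronger loss of Her2 protein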
M1 agonist – M1 muscarinic receptor agonists, primary screen, CHO-M1 cells, Fluo-4 calcium, agonist mode. 64,000 compounds, 3% hits. B-score at 10 µM. Muscarinic acetylcholine receptor M1. Fluo-4 calcium fluorescence; active compounds read high. AID 626, 2007;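 active = fluorescence rise, raw or as B-score row- and column-corrected plate score, outside the 99.7% band of its plate's samples, either direction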
FXIa inh mix – FXIa protease inhibitors in compound pools, primary screen, biochemical, 10-compound mixtures | Coagulation factor XI (Homo sapiens), P03951 | purified FXIa, fluorogenic substrate, pooled mixtures | inhibition, % at 5 µM | 62,000 compounds, 0.19% hits;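 note: each value is inhibition by a whole ten-compound pool holding the compound; 0% = enzyme with no mixture and 100% = wells lacking enzyme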
JNK3 blocker – JNK3 kinase activity inhibitors, primary screen, biochemical, human, purified enzyme. HTS. inhibition, % at 8 µM. 60,000 compounds, 0.61% hits. AID 746, 2007; in the data active = inhibition above about 17%;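 note: 0% = DMSO and 100% = reference inhibitor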
M1 antagonist – antagonists of rat M1 muscarinic receptor; AID 628, 2007; Muscarinic acetylcholine receptor M1 (Rattus norvegicus), P08482; B-score at 10 µM; CHO-M1 cells, Fluo-4 calcium, ACh EC80 antagonist mode; active compounds read low; 64,000 compounds, 3.4% hits;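 active = calcium fluorescence response, raw or row-and-column corrected B-score, differing from the plate sample mean either way at a set confidence level, mostly lower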
Target sequence (P08482 whole entry, looked up): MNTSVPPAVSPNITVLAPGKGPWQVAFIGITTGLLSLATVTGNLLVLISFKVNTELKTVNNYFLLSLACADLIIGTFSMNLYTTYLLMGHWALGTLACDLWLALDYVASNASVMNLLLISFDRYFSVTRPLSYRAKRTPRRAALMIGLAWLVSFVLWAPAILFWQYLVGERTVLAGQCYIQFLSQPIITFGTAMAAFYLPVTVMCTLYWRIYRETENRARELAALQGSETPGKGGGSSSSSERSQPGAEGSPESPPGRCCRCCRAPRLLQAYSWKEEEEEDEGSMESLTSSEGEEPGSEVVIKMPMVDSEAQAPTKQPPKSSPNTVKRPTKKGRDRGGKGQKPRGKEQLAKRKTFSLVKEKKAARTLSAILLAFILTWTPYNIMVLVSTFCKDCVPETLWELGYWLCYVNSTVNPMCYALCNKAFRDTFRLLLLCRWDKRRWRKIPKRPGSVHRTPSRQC
FXIIa mix inh – human factor XIIa inhibitors, primary screen, biochemical, pooled compound mixtures, fluorogenic substrate; AID 684, 2007; 62,000 compounds, 0.2% hits; Coagulation factor XII (Homo sapiens), P00748; purified FXIIa; inhibition, % at 5 µM;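 note: 0% = enzyme without compound and 100% = no enzyme blank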
M1 antag conf – rat M1 muscarinic receptor antagonists, confirmation, CHO cells, Fluo-4 calcium, duplicate. calcium response (max-min fluorescence) at 10 µM. 1,700 compounds, 43% hits. AID 677, 2007. shares compounds with M1 antagonist. ACh EC80 antagonism; active compounds read low;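 active = calcium response below the same-plate mean of wells given acetylcholine alone at its 80%-effect dose, minus 3 SD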;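 note: raw fluorescence intensity difference in arbitrary instrument units and not normalized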
mGluR4 antag – human mGluR4 response to M1 antagonist hits, M1 allosteric modulator project, cell-based, antagonist mode, secondary assay 1; shares compounds with M1 antagonist; CHO-mGluR4 calcium flux, Fluo-4 fluorescence, glutamate EC80; active compounds read low; fluorescence response (max-min) at 10 µM; 1,700 compounds, 0.9% hits; AID 678, 2007;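 active = fluorescence response below the plate's average for near-maximal glutamate wells, less 3 SD of those wells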;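 note: raw unnormalized fluorescence span taken in the window right after glutamate addition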
Numbers without * were called inactive; nt = not tested or not shown. An excerpt weighted towards active compounds, which were near 6.9% of everything screened. Cut-off read from the data, not from the text of the source, unless noted: active = inhibition above about 20% (passing the limit was not always enough); inactive = the rest.

SMILES | HER2 expr 66K | M1 agonist | FXIa inh mix | JNK3 blocker | M1 antagonist | FXIIa mix inh | M1 antag conf | mGluR4 antag
COc1cc2c(cc1OC)C(C(=O)N1CCN(c3ccccn3)CC1)C(c1cccs1)N(C)C2=O (stereo not given) | 108 | 0.51 | 8 | 2 | -2.1* | 1 | 604 | 239
O=C(OCc1cc(Cl)ccc1OC(F)F)c1cc(S(=O)(=O)O)ccc1O | 72 | -1 | 3 | 5 | -1.1 | -6 | nt | nt
CN1/C(=C\C(=O)c2cccs2)Sc2ccccc21 | 10 | -1.1 | 4 | -7 | -6.5* | 17 | 545 | 179
Cc1cc(NC(=O)C23CCC(C)(c4nc5cc(Cl)c(Cl)cc5nc42)C3(C)C)no1 (stereo not given) | 172 | -0.54 | 4 | -1 | 0.18 | 8 | nt | nt
S=c1[nH]nc(Cc2ccccc2)n1Cc1ccco1 | 120 | 0.77 | 6 | -1 | -13* | -2 | 52* | 240
CC(SC1CCCC1)C(=O)NC(C)(C#N)C(C)C (stereo not given) | 98 | -0.17 | -1 | -1 | 0.018 | 5 | nt | nt
O=C(NCCC1=CCCCC1)C1CCN(c2nnc(-n3cccc3)s2)CC1 | 95 | 0.62 | 3 | 0 | 0.12 | 4 | nt | nt
COc1ccccc1-c1c(C)nn2c(NCCN3CCCC3)cc(C)nc12 | 109 | 0.062 | -2 | 4 | -1.9* | -5 | 460 | 215
O=C(CSc1nc2ccccc2c(=O)n1CC1CCCO1)NCC1CCCO1 (stereo not given) | 86 | 0.1 | 13 | 0 | 0.53 | 5 | nt | nt
Cc1noc(C)c1S(=O)(=O)N1CCC(C(=O)NCCN2CCC(C)CC2)CC1 | 114 | 1.2 | 12 | nt | -4.3* | 6 | 437 | 198
CC1CCCN(CC(=O)Nc2ccc(S(=O)(=O)N3CCCCCC3)cc2)C1 (stereo not given) | 107 | 1.1 | 6 | 5 | -2.1* | -30 | 375* | 255
Cc1cc(C)n(C(=O)c2ccc(C)c(S(=O)(=O)N3CCCC3)c2)n1 | 72 | 0 | 4 | 4 | 1.7 | 13 | nt | nt
N#CC1=C2C=CC=CN2CC1=O | 112 | -0.39 | 7 | nt | -0.012 | -19 | nt | nt
c1ccc(-n2ncc3c2ncn2nnnc32)cc1 | 94 | 0.11 | 4 | 0 | -0.075 | 9 | nt | nt
Cn1c(=Nc2ccc(N3CCOCC3)cc2)ccc2ccccc21 | 79 | 0.32 | -3 | -1 | -10* | 1 | 289* | 197
CCOC(=O)Cn1c(=O)oc2cc(S(=O)(=O)NCCc3ccc(OCC)c(OCC)c3)ccc21 | 80 | -0.15 | 10 | -2 | -2.3* | 5 | 650 | 198
CCc1sc(NC(=O)COC)nc1-c1ccccc1 | 81 | -0.016 | 3 | 1 | -5.9* | -3 | 456* | 266
CCN(C(=O)COc1ccccc1)c1nnc(-c2cccnc2)s1 | 68 | 0.54 | 8 | nt | 0.0041 | 4 | nt | nt
O=C1OC(N2CCN(C(=O)c3ccco3)CC2)c2ccccc21 (stereo not given) | 76 | -0.019 | 3 | 2 | -3.8* | 4 | 609 | 247
CN1C(=O)NC(c2ccc(O)cc2)C(C(=O)c2cccs2)C1(O)C(F)(F)F (stereo not given) | 75 | -0.041 | 4 | -3 | -3.3* | 2 | 433 | 183
COc1ccc(N2CCN(C(CNS(=O)(=O)c3cc(F)ccc3F)c3cccnc3)CC2)cc1 (stereo not given) | 72 | -0.12 | -3 | nt | 0.28 | 7 | nt | nt
CCCCC(=O)Nc1ccc(F)c(Cl)c1 | 80 | 0 | 0 | 3 | 0.075 | 4 | nt | nt
CCSc1sccc1C1C(C#N)=C(N)N(c2cccnc2)C2=C1C(=O)CC(C)(C)C2 (stereo not given) | 130 | 0.0052 | -4 | 0 | -5.1* | -2 | 622 | 199
CCOc1ccccc1C(=O)N1CCCCC1C (stereo not given) | 126 | 0.31 | 11 | 9 | -0.48 | -3 | nt | nt
Cn1c(=O)oc2cc(S(=O)(=O)N3CCCc4ccccc43)ccc21 | 35 | -0.25 | 7 | -1 | -1.2 | 2 | nt | nt
SMILES | HER2 expr 66K | M1 agonist | FXIa inh mix | JNK3 blocker | M1 antagonist | FXIIa mix inh | M1 antag conf | mGluR4 antag
COc1ccc(Cc2nc(-c3ccccc3)no2)cc1 | 67 | 0.14 | 8 | 1 | -2.1* | 6 | 611 | 263
Cn1c(=O)[nH]c(=O)c2c1nc(SCCN1CCCCC1)n2CCCc1ccccc1 | 115 | 0.43 | 1 | 0 | -3.8* | 4 | 428 | 187
Cc1nc(CSc2nnc3scc(-c4ccc(Cl)cc4)n23)cs1 | 128 | -0.049 | 9 | nt | -0.28 | 12 | nt | nt
CCN(CC)CCCCOc1ccccc1OC | 77 | -0.38 | 4 | -1 | -0.27 | 2 | nt | nt
O=C(Cn1cnc2ccccc21)OCC(=O)N1CCc2ccccc2C1 | 73 | -1.2 | 14 | -10 | -1.7* | 6 | 598 | 221
COC(=O)c1ccccc1NC(=O)NCC1CCCO1 (stereo not given) | 96 | 0.0033 | 5 | 9 | -1.9* | 0 | 469 | 237
Cn1c(=O)[nH]c(=O)c2c1nc(SCCN1CCCCC1)n2Cc1ccccc1 | 136 | 0.0092 | nt | -3 | -3.8* | nt | 530* | 205
CCc1ccc(NC(=O)Nc2cccs2)cc1 | 99 | -0.46 | 2 | -2 | -2.3* | 2 | 569 | 215
CCOC(=O)c1cc2sccc2n1CC(=O)Nc1ccc2c(c1)OCCO2 | 83 | -1 | 8 | 4 | -0.93* | -1 | 494 | 218
Cc1ccccc1-c1nn2c(-c3ccccc3)nnc2s1 | 90 | 0.15 | nt | 2 | -2.7* | nt | 650 | 261
